For seven sequences, binding signal results are on record in article PMC11006913.

Positions count from the first letter of the chain named.

Common to all, as to assay: PBM; 200 nM protein, PBS
Common to all, as to conditions: dsDNA, one strand shown

Experiment [1] deals with NKX2-5 (Homo sapiens, UniProt P52952 125-210, R139K).
The target in experiment [2] is HOXA4 (Homo sapiens, UniProt Q00056 201-287, W262R).
The target of experiment [3] is PRRX1 (Homo sapiens, UniProt P54821 80-166, F113S).
Sequence of PRRX1 (Homo sapiens, UniProt P54821 80-166, F113S) (P54821 80-166 F113S): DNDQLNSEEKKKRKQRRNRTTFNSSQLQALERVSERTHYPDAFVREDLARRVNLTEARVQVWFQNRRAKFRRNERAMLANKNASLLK
For experiment [4], the target named is HOXA4 (Homo sapiens, UniProt Q00056 201-287, R217L).
Sequence of HOXA4 (Homo sapiens, UniProt Q00056 201-287, R217L) (Q00056 201-287 R217L): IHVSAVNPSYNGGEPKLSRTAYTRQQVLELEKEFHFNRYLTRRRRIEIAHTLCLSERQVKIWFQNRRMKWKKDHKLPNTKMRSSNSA
The target of experiment [5] is HOXA4 (Homo sapiens, UniProt Q00056 201-287).
Sequence of HOXA4 (Homo sapiens, UniProt Q00056 201-287) (Q00056 201-287): as the sequence (Q00056 201-287 R217L) above, with L17R counted along it
In experiment [6] the target is HOXA4 (Homo sapiens, UniProt Q00056 201-287, W262F).
Sequence of HOXA4 (Homo sapiens, UniProt Q00056 201-287, W262F) (Q00056 201-287 W262F): as the sequence (Q00056 201-287 R217L) above, with L17R, W62F counted along it
Experiment [7] has as its target PRRX1 (Homo sapiens, UniProt P54821 80-166).
The target in experiment [8] is NKX2-5 (Homo sapiens, UniProt P52952 125-210).
Sequence of NKX2-5 (Homo sapiens, UniProt P52952 125-210) (P52952 125-210): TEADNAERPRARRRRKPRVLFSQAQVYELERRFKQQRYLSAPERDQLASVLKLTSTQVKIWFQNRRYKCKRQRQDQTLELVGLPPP
Experiment [9] has as its target T1, PAX4 (Homo sapiens, UniProt O43316 9-242, R200K).
T1 sequence: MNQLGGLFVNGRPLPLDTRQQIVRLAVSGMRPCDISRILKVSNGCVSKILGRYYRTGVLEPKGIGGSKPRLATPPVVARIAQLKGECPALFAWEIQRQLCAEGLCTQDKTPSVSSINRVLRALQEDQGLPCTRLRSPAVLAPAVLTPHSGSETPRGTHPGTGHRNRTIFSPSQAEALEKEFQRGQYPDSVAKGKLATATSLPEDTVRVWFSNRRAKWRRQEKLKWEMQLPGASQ

Experiment [10] concerns the target T2, PAX4 (Homo sapiens, UniProt O43316 9-242).
T2 sequence: T1 sequence with K192R

In experiment [11] the target is MSX2 (Homo sapiens, UniProt P35548 130-214, R199I).
Sequence of MSX2 (Homo sapiens, UniProt P35548 130-214, R199I) (P35548 130-214 R199I): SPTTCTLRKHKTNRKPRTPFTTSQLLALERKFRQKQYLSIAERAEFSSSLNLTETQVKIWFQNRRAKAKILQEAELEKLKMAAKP
The target of experiment [12] is T3, PAX4 (Homo sapiens, UniProt O43316 9-242, R200Q).
T3 sequence: T1 sequence with K192Q

Experiment [13] deals with T4, PAX4 (Homo sapiens, UniProt O43316 9-242, F177V).
T4 sequence: T1 sequence with F169V, K192R

Experiment [14] addresses MSX2 (Homo sapiens, UniProt P35548 130-214).
Experiment [15] deals with T5, PAX4 (Homo sapiens, UniProt O43316 9-242, F177Y).
T5 sequence: T1 sequence with F169Y, K192R

The target in experiment [16] is MSX2 (Homo sapiens, UniProt P35548 130-214, F161Y).
Sequence of MSX2 (Homo sapiens, UniProt P35548 130-214, F161Y) (P35548 130-214 F161Y): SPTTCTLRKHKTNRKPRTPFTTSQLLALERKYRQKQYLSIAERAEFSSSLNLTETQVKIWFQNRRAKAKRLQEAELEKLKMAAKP
Experiment [17] deals with T6, PAX4 (Homo sapiens, UniProt O43316 9-242, R227W).
T6 sequence: T1 sequence with K192R, R219W

The target of experiment [18] is T7, SIX6 (Homo sapiens, UniProt O95475 114-200, L167I).
T7 sequence: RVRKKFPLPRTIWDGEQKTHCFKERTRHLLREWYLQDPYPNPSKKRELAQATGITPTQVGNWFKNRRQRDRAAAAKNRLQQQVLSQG

Experiment [19] concerns the target T8, SIX6 (Homo sapiens, UniProt O95475 114-200, L143V).
T8 sequence: T7 sequence with L30V, I54L

In experiment [20] the target is T9, SIX6 (Homo sapiens, UniProt O95475 114-200, H141N).
T9 sequence: T7 sequence with H28N, I54L

For experiment [21], the target named is T10, SIX6 (Homo sapiens, UniProt O95475 114-200, T165P).
T10 sequence: T7 sequence with T52P, I54L

Experiment [22] concerns the target T11, SIX6 (Homo sapiens, UniProt O95475 114-200, L167M).
T11 sequence: T7 sequence with I54M

Experiment [23] has as its target T12, SIX6 (Homo sapiens, UniProt O95475 114-200, L143M).
T12 sequence: T7 sequence with L30M, I54L

The target of experiment [24] is T13, SIX6 (Homo sapiens, UniProt O95475 114-200, L143I).
T13 sequence: T7 sequence with L30I, I54L

For experiment [25], the target named is T14, SIX6 (Homo sapiens, UniProt O95475 114-200, T165G).
T14 sequence: T7 sequence with T52G, I54L

Experiment [26] has as its target HOXA2 (Homo sapiens, UniProt O43364 129-215, R185T).
Experiment [27] concerns the target T15, SIX6 (Homo sapiens, UniProt O95475 114-200, T139Q).
T15 sequence: T7 sequence with T26Q, I54L

In experiment [28] the target is T16, SIX6 (Homo sapiens, UniProt O95475 114-200, T165A).
T16 sequence: T7 sequence with T52A, I54L

The target in experiment [29] is HOXA2 (Homo sapiens, UniProt O43364 129-215, R185K).
Sequence of HOXA2 (Homo sapiens, UniProt O43364 129-215, R185K) (O43364 129-215 R185K): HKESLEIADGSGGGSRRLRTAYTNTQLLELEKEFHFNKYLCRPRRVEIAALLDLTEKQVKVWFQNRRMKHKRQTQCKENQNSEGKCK
Experiment [30] addresses T17, SIX6 (Homo sapiens, UniProt O95475 114-200, L167V).
T17 sequence: T7 sequence with I54V

Experiment [31] deals with T18, SIX6 (Homo sapiens, UniProt O95475 114-200).
T18 sequence: T7 sequence with I54L

The target of experiment [32] is T19, SIX6 (Homo sapiens, UniProt O95475 114-200, T165I).
T19 sequence: T7 sequence with T52I, I54L

The target in experiment [33] is HOXA2 (Homo sapiens, UniProt O43364 129-215, Y150S).
Sequence of HOXA2 (Homo sapiens, UniProt O43364 129-215, Y150S) (O43364 129-215 Y150S): as the sequence (O43364 129-215 R185K) above, with Y22S, K57R counted along it
For experiment [34], the target named is HOXA2 (Homo sapiens, UniProt O43364 129-215).
Sequence of HOXA2 (Homo sapiens, UniProt O43364 129-215) (O43364 129-215): as the sequence (O43364 129-215 R185K) above, with K57R counted along it
Experiment [35] addresses HOXA7 (Homo sapiens, UniProt P31268 116-202).
Experiment [36] addresses HOXA7 (Homo sapiens, UniProt P31268 116-202, W177C).
The target in experiment [37] is HOXB6 (Homo sapiens, UniProt P17509 132-218, K202E).
Sequence of HOXB6 (Homo sapiens, UniProt P17509 132-218, K202E) (P17509 132-218 K202E): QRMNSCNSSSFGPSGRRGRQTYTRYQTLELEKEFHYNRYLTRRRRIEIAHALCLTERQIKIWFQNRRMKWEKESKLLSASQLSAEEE
For experiment [38], the target named is HOXB6 (Homo sapiens, UniProt P17509 132-218).
Sequence of HOXB6 (Homo sapiens, UniProt P17509 132-218) (P17509 132-218): as the sequence (P17509 132-218 K202E) above, with E71K counted along it

Sequence of PRRX1 (Homo sapiens, UniProt P54821 80-166) (P54821 80-166): as the sequence (P54821 80-166 F113S) above, with S34F counted along it
Sequence of NKX2-5 (Homo sapiens, UniProt P52952 125-210, R139K) (P52952 125-210 R139K): as the sequence (P52952 125-210) above, with R15K counted along it
Sequence of HOXA7 (Homo sapiens, UniProt P31268 116-202, W177C) (P31268 116-202 W177C): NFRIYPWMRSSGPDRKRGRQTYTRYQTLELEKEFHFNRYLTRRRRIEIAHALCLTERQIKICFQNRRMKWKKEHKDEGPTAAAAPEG
Sequence of HOXA2 (Homo sapiens, UniProt O43364 129-215, R185T) (O43364 129-215 R185T): as the sequence (O43364 129-215 R185K) above, with K57T counted along it
Sequence of HOXA7 (Homo sapiens, UniProt P31268 116-202) (P31268 116-202): as the sequence (P31268 116-202 W177C) above, with C62W counted along it
Sequence of MSX2 (Homo sapiens, UniProt P35548 130-214) (P35548 130-214): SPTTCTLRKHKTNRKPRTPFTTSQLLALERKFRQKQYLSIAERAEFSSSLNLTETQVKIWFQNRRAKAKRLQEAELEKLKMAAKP
Sequence of HOXA4 (Homo sapiens, UniProt Q00056 201-287, W262R) (Q00056 201-287 W262R): as the sequence (Q00056 201-287 R217L) above, with L17R, W62R counted along it

Regarding GGCAGGAC, the binding signal in the experiment with NKX2-5 [1] is 8.66 upbm affinity estimate (log intensity, higher = more binding, comparable within an allelic series); with HOXA4 [2], 9.94 upbm affinity estimate (log intensity, higher = more binding, comparable within an allelic series); in the experiment with PRRX1 [3], 9.23 upbm affinity estimate (log intensity, higher = more binding, comparable within an allelic series); with HOXA4 [4], 9.72 upbm affinity estimate (log intensity, higher = more binding, comparable within an allelic series); in the experiment with HOXA4 [5] it was 9.8 upbm affinity estimate (log intensity, higher = more binding, comparable within an allelic series); in the experiment with HOXA4 [6], 9.93 upbm affinity estimate (log intensity, higher = more binding, comparable within an allelic series). Moreover, the binding signal in the experiment with PRRX1 [7] was 8.98 upbm affinity estimate (log intensity, higher = more binding, comparable within an allelic series); in the experiment with NKX2-5 [8], 8.83 upbm affinity estimate (log intensity, higher = more binding, comparable within an allelic series).

For the sequence CCGCCTCC, the binding signal in the experiment with NKX2-5 [1] was 8.96 upbm affinity estimate (log intensity, higher = more binding, comparable within an allelic series); with PAX4 [9], 9.24 upbm affinity estimate (log intensity, higher = more binding, comparable within an allelic series); with PRRX1 [3], 9.25 upbm affinity estimate (log intensity, higher = more binding, comparable within an allelic series); in the experiment with PAX4 [10] it was 9.34 upbm affinity estimate (log intensity, higher = more binding, comparable within an allelic series); in the experiment with MSX2 [11] it was 9.48 upbm affinity estimate (log intensity, higher = more binding, comparable within an allelic series); with PAX4 [12] it was 9.3 upbm affinity estimate (log intensity, higher = more binding, comparable within an allelic series). The binding signal with PAX4 [13] is 9.19 upbm affinity estimate (log intensity, higher = more binding, comparable within an allelic series); with MSX2 [14], 9.45 upbm affinity estimate (log intensity, higher = more binding, comparable within an allelic series); with PAX4 [15], 9.18 upbm affinity estimate (log intensity, higher = more binding, comparable within an allelic series); in the experiment with MSX2 [16], 9.54 upbm affinity estimate (log intensity, higher = more binding, comparable within an allelic series); in the experiment with PAX4 [17], 9.29 upbm affinity estimate (log intensity, higher = more binding, comparable within an allelic series); with PRRX1 [7], 9.06 upbm affinity estimate (log intensity, higher = more binding, comparable within an allelic series). Besides, the binding signal in the experiment with NKX2-5 [8] was 9 upbm affinity estimate (log intensity, higher = more binding, comparable within an allelic series).

CCCTCCGG: the binding signal with NKX2-5 [1] was 8.58 upbm affinity estimate (log intensity, higher = more binding, comparable within an allelic series); with SIX6 [18], 9.04 upbm affinity estimate (log intensity, higher = more binding, comparable within an allelic series); with SIX6 [19], 8.92 upbm affinity estimate (log intensity, higher = more binding, comparable within an allelic series); with SIX6 [20] it was 9.12 upbm affinity estimate (log intensity, higher = more binding, comparable within an allelic series); with SIX6 [21], 8.9 upbm affinity estimate (log intensity, higher = more binding, comparable within an allelic series); with SIX6 [22], 9.06 upbm affinity estimate (log intensity, higher = more binding, comparable within an allelic series). Further, the binding signal was 8.95 upbm affinity estimate (log intensity, higher = more binding, comparable within an allelic series) in the experiment with SIX6 [23]; 8.91 upbm affinity estimate (log intensity, higher = more binding, comparable within an allelic series) with SIX6 [24]; 9.05 upbm affinity estimate (log intensity, higher = more binding, comparable within an allelic series) with SIX6 [25]; 7.03 upbm affinity estimate (log intensity, higher = more binding, comparable within an allelic series) with HOXA2 [26]; 9.08 upbm affinity estimate (log intensity, higher = more binding, comparable within an allelic series) in the experiment with SIX6 [27]; 9.09 upbm affinity estimate (log intensity, higher = more binding, comparable within an allelic series) with SIX6 [28]. For the same sequence, the binding signal is 10.1 upbm affinity estimate (log intensity, higher = more binding, comparable within an allelic series) with HOXA2 [29]; 9.06 upbm affinity estimate (log intensity, higher = more binding, comparable within an allelic series) with SIX6 [30]; 9.06 upbm affinity estimate (log intensity, higher = more binding, comparable within an allelic series) with SIX6 [31]; 9.01 upbm affinity estimate (log intensity, higher = more binding, comparable within an allelic series) in the experiment with SIX6 [32]; 10.3 upbm affinity estimate (log intensity, higher = more binding, comparable within an allelic series) with HOXA2 [33]; 6.99 upbm affinity estimate (log intensity, higher = more binding, comparable within an allelic series) with HOXA2 [34]. For the same sequence, the binding signal with NKX2-5 [8] was 8.53 upbm affinity estimate (log intensity, higher = more binding, comparable within an allelic series).

For the sequence ACGCCGGC, the binding signal was 8.53 upbm affinity estimate (log intensity, higher = more binding, comparable within an allelic series) with NKX2-5 [1]; 9.13 upbm affinity estimate (log intensity, higher = more binding, comparable within an allelic series) in the experiment with PAX4 [9]; 9.3 upbm affinity estimate (log intensity, higher = more binding, comparable within an allelic series) in the experiment with PAX4 [10]; 9.23 upbm affinity estimate (log intensity, higher = more binding, comparable within an allelic series) in the experiment with PAX4 [12]; 9.3 upbm affinity estimate (log intensity, higher = more binding, comparable within an allelic series) with PAX4 [13]; 9.27 upbm affinity estimate (log intensity, higher = more binding, comparable within an allelic series) with PAX4 [15]. Moreover, the binding signal in the experiment with PAX4 [17] was 9.27 upbm affinity estimate (log intensity, higher = more binding, comparable within an allelic series); in the experiment with NKX2-5 [8], 8.56 upbm affinity estimate (log intensity, higher = more binding, comparable within an allelic series).

Take CCGGACCG: the binding signal with NKX2-5 [1] is 8.49 upbm affinity estimate (log intensity, higher = more binding, comparable within an allelic series); with HOXA7 [35], 8.43 upbm affinity estimate (log intensity, higher = more binding, comparable within an allelic series); with HOXA7 [36], 8.36 upbm affinity estimate (log intensity, higher = more binding, comparable within an allelic series); with NKX2-5 [8] it was 8.49 upbm affinity estimate (log intensity, higher = more binding, comparable within an allelic series).

Consider ACGCCCGG, for which the binding signal is 8.77 upbm affinity estimate (log intensity, higher = more binding, comparable within an allelic series) in the experiment with NKX2-5 [1]; 8.95 upbm affinity estimate (log intensity, higher = more binding, comparable within an allelic series) with HOXB6 [37]; 8.74 upbm affinity estimate (log intensity, higher = more binding, comparable within an allelic series) with NKX2-5 [8]; 9.06 upbm affinity estimate (log intensity, higher = more binding, comparable within an allelic series) in the experiment with HOXB6 [38].

In the case of CGGCGCCG, the binding signal with NKX2-5 [1] is 9.06 upbm affinity estimate (log intensity, higher = more binding, comparable within an allelic series); with SIX6 [18] it was 8.88 upbm affinity estimate (log intensity, higher = more binding, comparable within an allelic series); with SIX6 [19], 8.75 upbm affinity estimate (log intensity, higher = more binding, comparable within an allelic series); in the experiment with PRRX1 [3] it was 9.2 upbm affinity estimate (log intensity, higher = more binding, comparable within an allelic series); with SIX6 [20], 8.89 upbm affinity estimate (log intensity, higher = more binding, comparable within an allelic series); in the experiment with SIX6 [21], 9.09 upbm affinity estimate (log intensity, higher = more binding, comparable within an allelic series). Moreover, the binding signal is 8.86 upbm affinity estimate (log intensity, higher = more binding, comparable within an allelic series) with SIX6 [22]; 8.74 upbm affinity estimate (log intensity, higher = more binding, comparable within an allelic series) in the experiment with SIX6 [23]; 8.87 upbm affinity estimate (log intensity, higher = more binding, comparable within an allelic series) in the experiment with SIX6 [24]; 8.96 upbm affinity estimate (log intensity, higher = more binding, comparable within an allelic series) in the experiment with SIX6 [25]; 8.91 upbm affinity estimate (log intensity, higher = more binding, comparable within an allelic series) in the experiment with SIX6 [27]; 8.83 upbm affinity estimate (log intensity, higher = more binding, comparable within an allelic series) in the experiment with SIX6 [28]. The binding signal with SIX6 [30] was 8.85 upbm affinity estimate (log intensity, higher = more binding, comparable within an allelic series); with SIX6 [31] it was 8.9 upbm affinity estimate (log intensity, higher = more binding, comparable within an allelic series); in the experiment with SIX6 [32] it was 8.84 upbm affinity estimate (log intensity, higher = more binding, comparable within an allelic series); with PRRX1 [7] it was 9.48 upbm affinity estimate (log intensity, higher = more binding, comparable within an allelic series); with NKX2-5 [8] it was 9.14 upbm affinity estimate (log intensity, higher = more binding, comparable within an allelic series).
